Assay outcomes deposited in PubChem BioAssay by National Center for Advancing Translational Sciences (NCATS).
Sampled rows, rich in hits. Any-hit rate of the full collection: about 6.9%.
BAZ2B block: qHTS Assay for Inhibitors of BAZ2B; Bromodomain adjacent to zinc finger domain protein 2B (Homo sapiens), Q9UIF8; AlphaScreen BAZ2B-H3K14Ac peptide displacement; Potency, µM (highest dose often 114 µM), for the others: top-dose activity change, negative = inhibition, hits mostly inhibitors; hit rate 4.4% among 360,000; AID 504333, 2011; further: on the % scale 0 is the no-effect control and ±100 the full control effect; nearly all actives have a fitted effect of over 60% in size
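AlphaScreen displacement of biotin-H3(5-23)K14Ac peptide (50 nM final) from BAZ2B (50 nM final) in PBS pH 7.4, 0.01% Tween-20; complex preformed 30 min RT, then compounds (top 110 uM) 30 min RT, beads 20 min dark.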
VDR inhibitor: Inhibitors of the vitamin D receptor (VDR): qHTS | AID 504847, 2011 | hit rate 0.93% among 400,000 | Potency, µM, without a hit: max response, negative = inhibition, most hits filed as inhibitors | VDR-SRC2-3 peptide fluorescence polarization, 2 h | Vitamin D3 receptor (Homo sapiens), P11473; further: on the % scale 0 is the no-effect control and ±100 the full control effect
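FP read-out; VDR + SRC2-3 coactivator peptide; 23 nl compound by pintool; 2 h RT incubation; reagents held at 4 deg C, protected from light.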
JMJD2A Tudor: qHTS Assay for Inhibitors of JMJD2A-Tudor Domain | hit rate 4.4% among 390,000 | Lysine-specific demethylase 4A (Homo sapiens), O75164 | AlphaScreen JMJD2A-Tudor / H3K4me3 peptide binding | AID 504339, 2011 | Potency, µM (top dose mostly 114 µM), without a hit: at the top dose activity change, negative = inhibition, actives largely listed as inhibitors; further: on the % scale 0 is the no-effect control and ±100 the full control effect; nearly all actives have a fitted effect of over 50% in size
HP1b binding inh: HTS for Inhibitors of HP1-beta Chromodomain Interactions with Methylated Histone Tails; Chromobox protein homolog 1 (Homo sapiens), P83916; AlphaScreen HP1-beta / biotin-H3K9me3 peptide binding; Potency, µM (highest dose often 114 µM), for inactives: top-dose activity change, negative = inhibition, hits mostly inhibitors; hit rate 0.56% among 390,000; AID 540317, 2011; further: nearly all actives have a fitted effect of over 70% in size
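Compound inhibition of the preformed complex between 50 nM HP1-beta and 50 nM biotinylated H3K9me3 peptide was read by AlphaScreen. Buffer was PBS pH 7.4 with 0.01% Tween-20. Incubations ran 30 min at room temperature, with 10 ug/mL donor/acceptor beads.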
PLK1 PBD inh: qHTS for Inhibitors of PLK1-PDB (polo-like kinase 1 - polo-box domain): Primary Screen. Plk1 PBD binding of FITC phosphopeptide, fluorescence polarization. AID 720504, 2013. Serine/threonine-protein kinase PLK1 (Homo sapiens), P53350. hit rate 2.8% among 360,000. Potency, µM, without a hit: max response, negative = inhibition, actives largely listed as inhibitors; further: series mostly up to about 57 µM; on the % scale 0 is the no-effect control and ±100 the full control effect; nearly all actives have a fitted effect of over 65% in size
L3MBTL1 block: qHTS Assay for the Inhibitors of L3MBTL1; Lethal(3)malignant brain tumor-like protein 1 (Homo sapiens), Q9Y468; hit rate 0.66% among 230,000; Potency, µM (highest dose often 57.1 µM), without a hit: at the highest dose activity, negative = inhibition, most hits filed as inhibitors; AlphaScreen L3MBTL1–H3K9me1 peptide binding; further: on the % scale 0 is the no-effect control and ±100 the full control effect; nearly all actives have a fitted effect of over 60% in size
Target sequence (Q9Y468 whole entry, looked up): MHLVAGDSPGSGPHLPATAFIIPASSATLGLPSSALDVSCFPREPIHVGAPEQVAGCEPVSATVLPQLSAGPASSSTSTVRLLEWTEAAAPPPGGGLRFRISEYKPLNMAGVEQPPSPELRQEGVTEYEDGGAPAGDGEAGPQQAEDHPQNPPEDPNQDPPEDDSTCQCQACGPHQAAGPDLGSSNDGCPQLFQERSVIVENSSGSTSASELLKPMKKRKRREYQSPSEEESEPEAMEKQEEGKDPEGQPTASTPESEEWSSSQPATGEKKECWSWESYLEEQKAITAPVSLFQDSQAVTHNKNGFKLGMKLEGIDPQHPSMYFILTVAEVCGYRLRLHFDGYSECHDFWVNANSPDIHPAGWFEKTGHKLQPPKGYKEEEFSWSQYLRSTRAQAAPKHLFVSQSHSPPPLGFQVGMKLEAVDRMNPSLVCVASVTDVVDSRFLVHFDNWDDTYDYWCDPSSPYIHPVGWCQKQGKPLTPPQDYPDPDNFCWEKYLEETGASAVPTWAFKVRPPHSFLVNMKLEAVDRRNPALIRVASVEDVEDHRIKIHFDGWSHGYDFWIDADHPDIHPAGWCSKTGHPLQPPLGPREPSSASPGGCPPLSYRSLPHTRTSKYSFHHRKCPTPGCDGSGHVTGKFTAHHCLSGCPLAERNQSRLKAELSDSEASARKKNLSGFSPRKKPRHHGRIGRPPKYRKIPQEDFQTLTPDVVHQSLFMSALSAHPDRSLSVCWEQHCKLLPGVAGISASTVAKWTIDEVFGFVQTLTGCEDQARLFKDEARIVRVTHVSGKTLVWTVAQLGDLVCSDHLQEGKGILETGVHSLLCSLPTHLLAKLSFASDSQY
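AlphaScreen proximity signal between nickel-chelate acceptor and streptavidin donor beads (final 10 ug/mL) reports binding of 50 nM L3MBTL1 to 75 nM biotin-H3 K9me1 peptide; complex incubated with compounds 30 min at room temperature; cefsulodin titration as control.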
The depositor's hits bear a star; ? = inconclusive; . = no result given; [ ] = another dose, or the depositor's remark. The call rests on the fitted dose curve; in most records, active means well fitted curve in the direction sought with a large enough effect; inconclusive means small, poorly fitted or top-dose-only effect, or another doubt; inactive means no such curve, though single readings can be large; an effect the other way counts as inactive or inconclusive. Potency means the concentration at half of the fitted maximal effect.

SMILES	BAZ2B block	VDR inhibitor	JMJD2A Tudor	HP1b binding inh	PLK1 PBD inh	L3MBTL1 block
O=c1c(-c2ccc(Cl)cc2)nc2cnc(N3CCNCC3)nc2n1Cc1cccs1	.	70.6%	.	.	.	.
CCn1c(C)c(C)c2cc(C(=O)NC3CCCCCC3)ccc21	35.5µM*	0.7%	?	-19.3%[57 µM]	-0.6%	.
Cc1nn(-c2ccccc2)c2[nH]c(=O)c(CNc3ccc(N4CCOCC4)cc3)cc12	44.7µM*	-11.9%	?	?	2.99µM*	-20.3%
CC(=O)c1ccc(NC(=O)CSc2nccn2C2CCCC2)cc1	?	4.6%	-16.3%	16.8%	.	.
COc1ccc(NC(=O)C2CCCCN2N)cc1OC (stereo not drawn)	8.7%	-13.2%	-17.6%[11.4 µM]	-11.0%	26.7µM*	-3.7%
C/C(=N\Nc1nc2ccccc2[nH]1)c1cc2ccccc2o1	?	3.4%	44.7µM*	?	-11.5%	-7.4%
O=C(CCN1C(=O)COc2ccccc21)NCc1cccs1	4.3%	-7.2%	?	-20.2%	23.8µM*	3.0%
O=S(=O)(c1ccc(F)cc1)N1CCN(CC(O)COc2ccccc2F)CC1 (stereo not drawn)	20µM*	1.9%	7.94µM*	25.1µM*	6.3%	.
CCSC1=N/C(=C\c2ccc(C(=O)O)cc2)C(=O)S1	?	-6.2%	-35.5%	0.7%	?	-8.4%
COC(=O)[C@@]1(Cc2ccc(F)cc2)[C@H]2c3cc(C(=O)N4CCCC4)n(CCc4ccc(O)c(O)c4)c3C[C@H]2CN1C(=O)c1ccccc1	39.8µM*	.	.	.	.	-25.8%
c1nc(NCC2CCCO2)c2ccc(-c3ccc4c(c3)OCO4)cc2n1 (stereo not drawn)	.	.	79.4µM*	.	.	.
COc1ccc(-c2nc(SCc3ccc(C#N)cc3)[nH]c(=O)c2C#N)cc1	-19.4%	?	1.3%	45.7%	?	.
O=C(CCC1N=C2c3ccccc3N=C(SCC(=O)Nc3ccc(F)cc3)N2C1=O)NCc1cccs1 (stereo not drawn)	-19.8%	-4.1%	-13.3%	8.7%	.	.
O=C(c1ccc2c(c1)CCN2S(=O)(=O)c1ccccc1)N1CCN(c2ccc(F)cc2)CC1	-26.4%	-4.9%	-32.6%	7.3%	-14.0%	.
O=C(C1CC1)N1CCc2cc(Br)cc(S(=O)(=O)NCc3ccco3)c21	-26.8%	-7.5%	-26.4%	11.9%	-8.6%	-6.4%
CC1Cc2ccccc2N1CC(=O)Nc1cccc(S(N)(=O)=O)c1 (stereo not drawn)	-11.9%	-1.5%	-22.3%	-0.5%	-11.7%	?
CCN(CC)S(=O)(=O)c1cccc(NC(=O)CN(C)C2CCCCC2)c1	-13.6%	2.8%	-23.4%	21.1%	-4.0%	0.3%
CCC(CC)N1CCN(C(=O)c2cc(OC)c(OC)c(OC)c2)CC1	?	-2.6%	50.1µM*	?	2.8%	-2.6%
COCCN(Cc1cc2cc3c(cc2nc1Cl)OCO3)C(=O)c1ccc(C)cc1	10µM*	-2.8%	-7.4%	16.3%	-5.5%	28.2µM*
COc1cccc(NC(=O)C(NCC2CCCCC2)c2ccccc2)c1 (stereo not drawn)	?	16.5%	1µM*	?	1.4%	.
O=C1OC(c2ccccc2)C(O)=C1c1ccccc1 (stereo not drawn)	.	-11.4%	-4.1%	32.4%	2.0%	.
CC(=O)Nc1ccc(CNc2nc3cc(-c4ccsc4)sc3c(=O)n2C)cc1	.	.	.	.	-2.7%	.
CN(C(=O)NC(=O)C1=C(N2CCOCC2)/C(=C/c2ccccc2)CC1)S(C)(=O)=O	-7.6%	8.2%	-25.2%	11.7%	-24.3%	-4.4%
Cc1ccc(N2C(=O)c3ccc(C(=O)N4CCN(Cc5ccccc5)CC4)cc3C2=O)cc1	-29.8%	-19.7%	?	-15.3%	-1.6%	.
CC12CCC(C/C1=N\N=C1\NC(=O)/C(=C\c3cccc(Br)c3)S1)C2(C)C (stereo not drawn)	-27.8%	-0.6%	?	-14.3%	29.9µM*	-7.0%
SMILES	BAZ2B block	VDR inhibitor	JMJD2A Tudor	HP1b binding inh	PLK1 PBD inh	L3MBTL1 block
CC(C)=CCc1c(O)cc2oc(C)cc(=O)c2c1O	.	0.5%	.	.	.	.
C#CCOCCOCCOCCNc1nc(N2CCN(C(=O)[C@H](Cc3cc4ccccc4[nH]3)n3cc([C@@H](N)C(C)CC)nn3)CC2)nc(N2CCN(C(=O)[C@H](Cc3cc4ccccc4[nH]3)n3cc([C@@H](N)Cc4ccc(O)cc4)nn3)CC2)n1 (stereo partly drawn)	11.2µM*	.	.	.	.	?
O=C(Cc1ccccc1)c1nc2ccccc2s1	70.8µM*	-23.1%	?	?	-11.5%	-16.0%
CCCCCOc1ccc(C2C(C(=O)c3ccc(C)o3)=C(O)C(=O)N2c2cc(C)on2)cc1 (stereo not drawn)	-20.1%	70.8µM*	?	16.0%	?	.
Cc1ccc(CNC(=O)c2nn(C)c3c2CS(=O)(=O)c2ccccc2-3)cc1	-4.8%	-26.2%	?	16.0%	29.9µM*	.
Cc1cc(C(=O)CN2C(=O)NC(Cc3c[nH]c4ccccc34)C2=O)c(C)n1C (stereo not drawn)	50.1µM*	-10.7%	?	0.0%	-1.0%	?
COc1ccc(N2CCN(C(=O)c3ccc(CSc4ccccc4)cc3)CC2)cc1	44.7µM*	-3.0%	?	?	-15.5%	-2.4%
O=C(c1cc(-c2ccco2)nc2ccccc12)N1CCN(c2ccc(F)cc2)CC1	50.1µM*	6.9%	56.2µM*	-14.1%	-7.1%	-17.9%
CCOc1ccc(NC(=O)Cn2c(=O)n(-c3cccc(OC)c3)c(=O)c3c4c(sc32)CCCC4)cc1	-1.4%	0.2%	-6.8%	21.9%	.	.
O=C1NC(c2ccccc2)C(C(=O)c2cccs2)=C1O (stereo not drawn)	-35.8%	5.0%	25.1µM*	-1.2%	-11.2%	.
CC(C)(C)NC[C@H](O)CSc1nc(-c2ccc(C(N)=O)s2)cs1	.	-1.7%	.	.	.	.
COc1ccc(Br)c(C(=O)Nc2cc3c(cc2N2CCCCC2)n(C)c(=O)c(=O)n3C)c1	-16.2%	8.2%	-20.2%	2.9%	.	.
CC(=O)N/N=C(\C)c1cccc(C(F)(F)F)c1	-13.9%	9.0%	2.9%	25.6%	2.9%	.
CCc1cccc(N(C(=O)c2csnn2)C(C(=O)NC(C)(C)C)c2ccncc2)c1 (stereo not drawn)	?	8.8%	56.2µM*	-5.0%	26.7µM*	-9.6%
Cc1nc2cc(N)ccc2n1-c1ccccc1	-31.0%	?	35.5µM*	?	?	-15.6%
COc1ccc(/C=C/C(=O)OCC(=O)Nc2ccc(N3CCOCC3)cc2)cc1	-2.4%	-10.1%	-22.6%	55.4%	-16.2%	.
O=C(O)CCc1ccc(-c2ccc(Br)cc2)o1	-35.8%	?	56.2µM*	-36.1%	?	-2.3%
O=C(c1ccco1)N(Cc1cccc(F)c1)C1CCS(=O)(=O)C1 (stereo not drawn)	56.2µM*	2.1%	-13.2%	23.3%	-2.6%	.
COc1ccc(S(=O)(=O)Nc2cc3c(cc2NCc2ccccc2)n(C)c(=O)n3C)cc1	44.7µM*	-5.6%	50.1µM*	1.7%	.	.
Cc1[nH]n(-c2ccccc2)c(=O)c1C(c1ccccc1C(=O)O)c1c(C)[nH]n(-c2ccccc2)c1=O	-28.7%	-2.9%	-9.5%	34.2%	-4.5%	4.6%
